For 9 molecules, growth results are on record in PubChem BioAssay (NCI).

The structures appear in SMILES notation. About 83,000 compounds went through this panel and 20% of them were active in at least one assay; those are over-represented in the sample as a whole.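 Single-concentration screen, 48 h exposure, 96-well plates. Endpoint: percent growth. Below 10 = active.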 A number with no mark means an inactive call. The source made the active and inactive calls.

Among the test systems are SR leukemia; RPMI-8226 leukemia; OVCAR-8 ovarian; OVCAR-5 ovarian; OVCAR-4 ovarian; SK-OV-3 ovarian; IGROV1 ovarian; OVCAR-3 ovarian; HS 578T breast; NCI/ADR-RES ovarian; T-47D breast; BT-549 breast; SW-620 colon; MCF7 breast; HCT-116 colon; HCC-2998 colon; KM12 colon; MDA-MB-435 melanoma.
Assay in all cases: NCI-60 one-dose screen, 48 h (100 = growth as untreated, 0 = no growth, -100 = all killed)
Holding throughout (settings): 10 µM unless noted

Consider `N/C(=N\c1nc2ccccc2s1)NC(=NC1CCCCC1)NC1CCCCC1`, for which the growth with SR leukemia is 8.88% (active); in the test with RPMI-8226 leukemia, -30.4% (active); in the test with OVCAR-8 ovarian, 4.41% (active); in the test with OVCAR-5 ovarian, 24.6%; in the test with OVCAR-4 ovarian, 26.7%; in the test with SK-OV-3 ovarian, 74.9%. The growth is 14.4% in the test on IGROV1 ovarian; 57.6% in the test on OVCAR-3 ovarian; 37.8% with HS 578T breast; 15% with NCI/ADR-RES ovarian; 13.2% with T-47D breast; 47.6% with BT-549 breast. Further, the growth in the test with SW-620 colon was 0.593% (active); in the test on MCF7 breast, -42.4% (active); with HCT-116 colon it was 0.368% (active); in the test with HCC-2998 colon, -88.6% (active); in the test on KM12 colon it was 27.5%.
As for `CCCC(O)Cn1ncc(C(=O)OCC)c1NC(=O)NCc1cccc(F)c1` (stereo not drawn), the growth in the test on SR leukemia is 80.1%; in the test with RPMI-8226 leukemia, 75.2%; with OVCAR-8 ovarian, 94.8%; in the test on OVCAR-5 ovarian, 100%; in the test with OVCAR-4 ovarian, 87.2%; in the test with SK-OV-3 ovarian, 100%. For the same molecule, the growth is 97.2% with IGROV1 ovarian; 99.7% in the test on OVCAR-3 ovarian; 110% in the test on HS 578T breast; 95.5% in the test on NCI/ADR-RES ovarian; 88.2% in the test on T-47D breast; 78.5% in the test on BT-549 breast. Moreover, the growth in the test on MDA-MB-435 melanoma is 101%; with MCF7 breast, 91.8%; with HCT-116 colon it was 71.6%; in the test on HCC-2998 colon, 90.6%; with KM12 colon, 105%.
Regarding `C=CC(=O)N1CCN(c2ccc3cccc(NC(=O)c4cnc(C)cn4)c3n2)CC1`, the growth in the test on SR leukemia was 9.43% (active); in the test on RPMI-8226 leukemia it was 43.3%; in the test with OVCAR-8 ovarian, 27.2%; in the test on OVCAR-5 ovarian it was 71.5%; with OVCAR-4 ovarian, 43.7%; with SK-OV-3 ovarian, 11.1%. Besides, the growth with IGROV1 ovarian was 9.7% (active); in the test with OVCAR-3 ovarian, 43.5%; with HS 578T breast it was 34.3%; with NCI/ADR-RES ovarian, 30.9%; in the test with T-47D breast, 28.2%; with BT-549 breast, 34.3%. Moreover, the growth with SW-620 colon is 48.7%; with MCF7 breast, 48.2%; in the test with HCT-116 colon, 27.4%; in the test with HCC-2998 colon, 72.4%; in the test with KM12 colon, 23%.
For `O=C1/C(=C/c2ccccc2)CN(C(=O)c2cccnc2)C/C1=C\c1ccccc1`, the growth was 4.69% (active) in the test on SR leukemia; -19.6% (active) in the test on RPMI-8226 leukemia; 12.4% in the test with OVCAR-8 ovarian; 10.8% with OVCAR-5 ovarian; 43.8% with OVCAR-4 ovarian; 40.2% in the test on SK-OV-3 ovarian. Also, the growth with IGROV1 ovarian was 2.89% (active); in the test with OVCAR-3 ovarian, -16.2% (active); with HS 578T breast, 21.4%; in the test with NCI/ADR-RES ovarian, 18.7%; with T-47D breast, 9% (active); in the test on BT-549 breast it was -53.3% (active). Also, the growth in the test on SW-620 colon was -54.4% (active); in the test on MCF7 breast, 0.394% (active); in the test on HCT-116 colon it was -87.6% (active); in the test with HCC-2998 colon, -83.5% (active); in the test on KM12 colon it was -40.1% (active).
On to `O=C1/C(=C/c2ccc(Br)cc2)COc2ccc(O)c(O)c21`, for which the growth with SR leukemia was 6.26% (active); in the test on RPMI-8226 leukemia it was -33.5% (active); with OVCAR-8 ovarian it was 6.31% (active); in the test with OVCAR-5 ovarian, -59.8% (active); in the test with OVCAR-4 ovarian, 15.6%; in the test with SK-OV-3 ovarian, 58.8%. Moreover, the growth in the test on IGROV1 ovarian is -45.7% (active); with OVCAR-3 ovarian, -91.5% (active); in the test on HS 578T breast it was 11.9%; in the test on NCI/ADR-RES ovarian, 3.52% (active); with T-47D breast it was -16.3% (active); in the test with BT-549 breast, 3.5% (active). For the same molecule, the growth in the test with SW-620 colon was -35.9% (active); in the test with MCF7 breast, 4.13% (active); with HCT-116 colon it was -15.9% (active); with HCC-2998 colon, -66.3% (active); in the test with KM12 colon, -68% (active).
In the case of `COc1ccc2nc(Cl)c(/C=C/C(=O)c3ccc(NC(=O)CSc4nnc(-c5ccc(Cl)c(Cl)c5)n4-c4ccccc4)cc3)cc2c1`, the growth in the test on SR leukemia is 98.6%; in the test with RPMI-8226 leukemia, 62%; in the test with OVCAR-8 ovarian it was 92.1%; in the test on OVCAR-5 ovarian, 102%; in the test with OVCAR-4 ovarian, 103%; in the test on SK-OV-3 ovarian, 91.4%. The growth in the test on IGROV1 ovarian is 76.3%; with OVCAR-3 ovarian, 105%; with HS 578T breast it was 89.3%; in the test with NCI/ADR-RES ovarian, 102%; in the test with T-47D breast it was 83.5%; with BT-549 breast, 80%. Also, the growth in the test on SW-620 colon is 92.3%; with MCF7 breast, 82.5%; in the test with HCT-116 colon it was 68.6%; in the test with HCC-2998 colon, 105%; in the test with KM12 colon it was 98.4%.
For the molecule `Cc1ccc(-c2csc(NC(=O)N3CCN(c4cc5c(cc4F)c(=O)c(C(=O)O)cn5C4CC4)CC3)n2)cc1`, the growth in the test with SR leukemia was 18.2%; in the test on RPMI-8226 leukemia, 4.84% (active); in the test with OVCAR-8 ovarian, 7.72% (active); in the test with OVCAR-5 ovarian, 23.2%; in the test on OVCAR-4 ovarian, 33.5%; in the test with SK-OV-3 ovarian, -11.6% (active). The growth with IGROV1 ovarian was 17%; in the test on OVCAR-3 ovarian it was 7.6% (active); in the test with HS 578T breast it was 38.6%; with NCI/ADR-RES ovarian, 21.8%; in the test on T-47D breast it was 11.5%; in the test with BT-549 breast, 3.9% (active). In addition, the growth in the test with SW-620 colon was 27.2%; with MCF7 breast it was 6.05% (active); in the test with HCT-116 colon it was 11.4%; in the test with HCC-2998 colon, 32.9%; with KM12 colon, 11.4%.
Consider `CC[C@@H](c1ccc2cc(OC)ccc2c1)C(C)(C)C(=O)F`, for which the growth in the test on SR leukemia was 112%; with RPMI-8226 leukemia it was 146%; in the test with OVCAR-8 ovarian, 94.8%; with OVCAR-5 ovarian it was 86.2%; with OVCAR-4 ovarian, 109%; in the test on SK-OV-3 ovarian it was 107%. For the same molecule, the growth is 28.3% with IGROV1 ovarian; 85.7% in the test on OVCAR-3 ovarian; 91.8% with HS 578T breast; 77.5% in the test with NCI/ADR-RES ovarian; 118% in the test on T-47D breast; 19.9% with BT-549 breast. In addition, the growth is 94.6% with SW-620 colon; 108% with MCF7 breast; 85.6% in the test with HCT-116 colon; 55.1% with HCC-2998 colon; 107% in the test with KM12 colon.
For the molecule `CC1(C)O[C@H]2OC3CCC(=O)CC3(O)[C@H]2O1` (stereo partly drawn), the growth with SR leukemia was 107%; in the test with RPMI-8226 leukemia, 96%; in the test with OVCAR-8 ovarian, 98.2%; in the test with OVCAR-5 ovarian, 107%; in the test with OVCAR-4 ovarian, 110%; in the test on SK-OV-3 ovarian it was 94.9%. For the same molecule, the growth in the test on IGROV1 ovarian was 108%; in the test with OVCAR-3 ovarian it was 104%; in the test with HS 578T breast, 97%; in the test on NCI/ADR-RES ovarian, 102%; in the test on T-47D breast, 91.8%; with BT-549 breast it was 104%. Further, the growth with MDA-MB-435 melanoma is 112%; with MCF7 breast, 108%; in the test with HCT-116 colon, 95.1%; in the test with HCC-2998 colon it was 98.7%; in the test with KM12 colon it was 102%.
